We go through 109 compounds from ChEMBL document CHEMBL3988442, “University of Dundee, Small-Polar-MMV Screening Library” (2021).

Out of some 48,000 compounds screened, about 13,000 (27%) showed an effect of 50% or more. The list shows a part of the results.

For this assay, the system named is Wolbachia pipientis. The experiment in a line: Anti-Wolbachia Cell-Based Screen. The format is functional. On the set-up: scale not given: in the data most compounds retested in dose-response had high values. Conditions: 5 µM.
In the case of `Cc1nn(C)c(C)c1CN(Cc1cccn1-c1ncccn1)C(C)C`, the “Percent Effect” value is listed as -15.44%.
On to `CC1CCCN(CCNC(=O)c2ccn(-c3cccc(F)c3)n2)C1` (centres undefined), for which the “Percent Effect” value is 71.46%.
Then `CCCNC(=O)c1ccc(NC(=O)NC(C)c2ccccn2)cc1` (centres undefined), with -5.222%.
Consider `COc1ccccc1-c1nccnc1C1CCN(C(C)=O)CC1`, for which the “Percent Effect” value was found to be 137.3%.
`CN(C)CCNc1cc(-c2ncccc2C(F)(F)F)c2cc[nH]c2n1`: the “Percent Effect” value was -6.362%.
`O=C(c1ccc(OCC2CC2)nc1)N1CCCC(n2cncn2)C1` (centres undefined): the “Percent Effect” value is -8.592%.
As to `C[S+]([O-])CCCNC(=O)c1cc(Br)c2c(c1)OCCO2` (centres undefined), the “Percent Effect” value is listed as -5.642%.
With `CCc1noc(C(C)N(C)CC(=O)Nc2ccc(C)cc2)n1` (centres undefined) the figure was 3.049%; with `O=C(c1ccc(Br)o1)N1CCCC(n2cncn2)C1` (centres undefined), 3.935%.
As to `Nc1c(Cl)cnn1C1CCN(Cc2ccccc2)C1` (centres undefined), the “Percent Effect” value was -6.784%.
As for `CC1CCCCN1C(=O)c1n[nH]c(=O)c2ccccc12` (centres undefined), the “Percent Effect” value was 115.2%.
For `CCOc1ncccc1NC(=O)NCC(O)c1ccccc1OC` (centres undefined), the “Percent Effect” value turned out to be -2.656%.
`Cc1ncc(Cl)c(C(=O)N2CC(=O)N(C)c3ccccc32)n1`: the “Percent Effect” value amounted to -4.054%.
Turning to `Cc1ccc2c(c1)nc1n2[C@@H](CNC(=O)c2ccccn2)COC1`, the “Percent Effect” value turned out to be 6.729%.
Take `COc1ccc(-c2noc([C@@H]3C[C@@H](O)CN3C3CCN(C)CC3)n2)cc1`: the “Percent Effect” value is -10.46%.
Then `CCC1CN(CC(=O)NCc2ccco2)CCO1` (centres undefined), with -17.78%; and `COc1ccc(C(=O)N(C)Cc2nnc3ccccn23)c(OC)c1OC`, with 155.5%.
Take `COC(=O)c1cccc(C(=O)N2CCN(c3cc(Cl)ccc3C)CC2)n1`: the “Percent Effect” value is recorded as 103.9%.
As to `CC(=O)NCCCSC1CCCN(c2ccccc2F)C1=O` (centres undefined), the “Percent Effect” value is listed as -23.33%.
As for `CC(O)CNC(=O)NCc1ccc(N2CCNC(=O)C2)cc1` (centres undefined), the “Percent Effect” value was -1.608%.
As for `O=C(COC1CCCC1)N1CC[C@H]2OCC[C@@]2(COCC2CC2)C1`, the “Percent Effect” value was 5.898%.
With `Cc1ccc(C(=O)N2CCCN(Cc3cscn3)CC2)o1` the figure was 108%.
With `COc1ccc(CCC(=O)N2CCCCC2Cn2cccn2)cc1F` (centres undefined) the figure was 155.4%.
For `CCc1cccc(C)c1NC(=O)C1CC(=O)N(Cc2ccccn2)C1` (centres undefined), the “Percent Effect” value was 16.74%.
Then `O=C([C@@H]1CCO[C@@H]2CCN(Cc3ccco3)C[C@H]21)N1CCCCO1`, with 1.589%.
For `Cc1cc(CNC(=O)NC(C)c2ccccc2)no1` (centres undefined), the “Percent Effect” value was -4.939%.
Take `O=C(COCc1nc(-c2ccncc2)no1)N1CCCCCC1`: the “Percent Effect” value was -13.27%.
Consider `NC(=O)c1ccc(N2CCN(Cc3c(Cl)cncc3Cl)CC2)nc1`, for which the “Percent Effect” value worked out at -3.438%.
With `CCc1noc(C(C)N(C)CC(=O)Nc2cccc(C)n2)n1` (centres undefined) the figure was 0.4126%.
In the case of `CCC1CN(C(=O)c2ccccc2N2CCCC2)CCN1C(C)C` (centres undefined), the “Percent Effect” value is recorded as -3.455%.
Then `O=C(C1CCCC1)N1CCC(c2ccnc(Nc3cnccn3)n2)C1` (centres undefined), with 92.23%.
In the case of `CS(=O)(=O)NCC1OCCc2cn(CC3CC3)nc21` (centres undefined), the “Percent Effect” value came to -2.199%.
As to `Cc1nc(C)n(CC2CCCN(CCOc3ccc(F)cc3)C2)n1` (centres undefined), the “Percent Effect” value is 98.89%.
As to `CCn1cncc1CNc1ccc(-c2nc(CC(C)C)no2)cn1`, the “Percent Effect” value was 7.108%.
`COc1ccc(-c2nc(CN3CCN(CCO)CC3)co2)cc1`: the “Percent Effect” value is listed as 6.071%.
`CC(NC(=O)N1CCS(=O)(=O)CC1)c1ccc(F)cc1Cl` (centres undefined): the “Percent Effect” value was determined as -12.17%.
Take `CCNc1ncc(C(=O)N2CCC(c3ccccc3C(=O)O)C2)cn1` (centres undefined): the “Percent Effect” value is reported as -1.411%.
`CN(C)C1CCN(Cc2cnc(S(C)(=O)=O)n2CC2CCCCC2)C1` (centres undefined): the “Percent Effect” value is recorded as -18.29%.
As to `CCn1ccc(-c2cc(NCCCOc3ccccc3C)nc(C)n2)n1`, the “Percent Effect” value turned out to be 161.9%.
Then `CCN(CCO)C(=O)Nc1ccc(OCCOC)nc1`, with 0.2723%; and `Cc1ccc(OCCC(=O)N(C)CCC#N)cc1C`, with -4.451%; and `Cc1ccccc1Cc1cnc(NC(=O)C2CNC(=O)N2)s1` (centres undefined), with 1.413%.
Turning to `CCn1ccnc1CNCC1CCCN1c1cccnn1` (centres undefined), the “Percent Effect” value was found to be -7.119%.
Then `c1cc(-c2noc(CN3CCc4c(ncn4C4CC4)C3)n2)cs1`, with 0.1339%; and `Cc1noc(C)c1CN1CCN(Cc2nccn2C)CC1`, with -9.314%.
Take `CCOC(=O)C(C)NC(=O)N1CCN(c2nc3ccccc3n2C)CC1` (centres undefined): the “Percent Effect” value is 155.3%.
Regarding `CN(c1cccnn1)C1CCN(C(=O)c2ccc3c(c2)COC3)CC1`, the “Percent Effect” value is listed as -3.847%.
Then `CC(Cn1cccn1)NC(=O)N1CCN(Cc2cccs2)CC1` (centres undefined), with 7.648%; and `CSCc1cccc(C(=O)N2CCN(CC(C)O)CC2)c1` (centres undefined), with -7.975%; and `CCn1cc(NC(=O)NC(CO)Cc2c[nH]c3ccccc23)cn1` (centres undefined), with -9.205%.
For the compound `NC(=O)c1csc(N2CCN(Cc3cccc4nsnc34)CC2)n1`, the “Percent Effect” value is -1.05%.
Regarding `CCc1nc(CN2CCCC(N(C)Cc3cnn(C)c3)C2)no1` (centres undefined), the “Percent Effect” value is recorded as 10.72%.
Regarding `CN1CC(=O)N(C2CCNCC2)Cc2c(NC3CCC3)ncnc21`, the “Percent Effect” value came out at 106.1%.
`O=C(NCc1cccnc1)N1CCc2ncnc(C3CC3)c2CC1.O=C(O)C(F)(F)F`: the “Percent Effect” value is recorded as -6.522%.
For the compound `Cc1ccc(-c2nn(-c3cccc(F)c3)cc2CN(CCO)CCO)o1`, the “Percent Effect” value is recorded as 2.921%.
Regarding `Cn1c(Cn2ccnc2)nnc1C1CCCN(c2ncccn2)C1` (centres undefined), the “Percent Effect” value is listed as 5.27%.
Then `CCC(NC(=O)c1nn(C)cc1C(=O)O)c1ccc(C)cc1` (centres undefined), with 104.3%; and `Fc1cccc2c1CCC2NCc1cnc(N2CCOCC2)nc1` (centres undefined), with 3.105%; and `CC(C)n1cnnc1CN(C)C(=O)c1cc(COc2ccccc2)[nH]n1`, with -4.684%.
`CC(C)[C@@H]1CN(C(=O)c2ccsc2)C[C@H]1C(=O)O`: the “Percent Effect” value came to 124.9%.
`Cn1ccnc1-c1cn(CCCc2csc(N)n2)nn1`: the “Percent Effect” value was 106.8%.
With `CCN(C)c1ncnc2c1CCN(C(=O)NCc1cccnc1)CC2.O=C(O)C(F)(F)F`, the “Percent Effect” value is listed as 18.48%.
In the case of `Cc1cc(C(=O)N2CCCC(n3cncn3)C2)on1` (centres undefined), the “Percent Effect” value was determined as 105.4%.
With `CC(C)NC(=O)CNC(=O)c1csc(Cc2ccccc2F)n1`, the “Percent Effect” value is reported as 109.5%.
In the case of `Cc1nc(N2CCCC2)nc(N2CCC(O)(C(=O)O)CC2)c1C`, the “Percent Effect” value was -11.99%.
In the case of `Cc1cc(C)c2nc(C)cc(C(=O)NC(C)c3nnn[nH]3)c2c1` (centres undefined), the “Percent Effect” value is 1.105%.
As to `Cc1nc(C)n(CC2CCCN2Cc2cscn2)n1` (centres undefined), the “Percent Effect” value is -0.8371%.
Regarding `COCCOC1CCN(C(C(=O)O)c2ccc(F)c(Cl)c2)CC1` (centres undefined), the “Percent Effect” value was 111%.
Turning to `CC(OCC1CC1)C(=O)NCc1ccc(Cn2ccnc2)cc1` (centres undefined), the “Percent Effect” value is -1.593%.
Take `CC(C)c1ccc(C(O)Cn2c(=O)c(C#N)cn(C3CC3)c2=O)cc1` (centres undefined): the “Percent Effect” value was -1.509%.
Consider `Cc1cc(=O)[nH]c(NCCNC(=O)c2ccccc2N2CCCC2)n1`, for which the “Percent Effect” value is 13.63%.
`c1ccc(C(CC2CN(Cc3c[nH]cn3)CCO2)c2ccccc2)cc1` (centres undefined): the “Percent Effect” value is given as 106.4%.
With `Cn1cnnc1C1CCCN(C(=O)c2cc(-c3ccccc3)on2)C1` (centres undefined) the figure was 103.3%; with `CC1(C)COCCN1C(=O)CCc1nc(-c2ccc(Cl)cc2)no1`, -5.513%.
As for `O=C(Cc1cccs1)N1Cc2nc(CN3CCCC3)oc2C1`, the “Percent Effect” value worked out at 101.2%.
Then `CC(=O)Nc1ccc(CCC2(NC(=O)C3CC3)CCCCC2)cn1`, with 53.79%; and `Cc1ccccc1C(=O)NC[C@@H]1CCN(C(=O)CN2CCCC2)C[C@H]1O`, with 2.188%.
Turning to `CN1CCN(c2ncccn2)CC(C(=O)N(C)C)C1` (centres undefined), the “Percent Effect” value came out at 92.05%.
In the case of `CN1CCN(S(=O)(=O)N2CCCCC2CCc2ccc(O)cc2)CC1` (centres undefined), the “Percent Effect” value was -0.6049%.
As to `Fc1cnc(N2CCOCC3(CCCN(c4cnccn4)C3)C2)nc1` (centres undefined), the “Percent Effect” value is -10.42%.
As to `Cc1nn(C)c(Cl)c1C1CCCN1C(=O)c1cc(Cl)c[nH]1` (centres undefined), the “Percent Effect” value was determined as 15.12%.
Take `CC(C)(C)CNC[C@H]1Cn2c(-c3ccccc3)cnc2CO1`: the “Percent Effect” value is -15.45%.
With `CC(C)CC(C)N(C)C(=O)CCn1cccn1` (centres undefined), the “Percent Effect” value worked out at 9.677%.
Take `Cc1ccc2c(c1)c(CNC(=O)C1CC(=O)N(C3CCCC3)C1)nn2C` (centres undefined): the “Percent Effect” value is reported as -26.6%.
Regarding `COCCCN1CC2(CCCN(c3ncnc4[nH]cnc34)C2)CCC1=O` (centres undefined), the “Percent Effect” value is on record as -3.857%.
As to `Cc1cc(CN2CCC(C3CCN(CCc4ccccc4)CC3)C2)[nH]n1` (centres undefined), the “Percent Effect” value is recorded as -2.584%.
Then `Cc1cc(C(=O)N2CCCCC2C)ccc1NC(=O)N1CCOCC1` (centres undefined), with 99.93%.
With `CN(CCc1ccccc1)c1cnn(Cc2ccccn2)c(=O)c1` the figure was 5.151%; with `C/C=C(\C)CN1CCC2(CCC(=O)N2OCc2ccccc2F)CC1`, 2.227%; with `O=C1CCCC2(CCN(C(=O)c3cnccn3)CC2)N1`, -3.096%.
`CC(=O)N[C@@H]1CN(Cc2ccccc2-n2nc(C)cc2C)C[C@H]1C(C)C`: the “Percent Effect” value amounted to 5.074%.
For `CC(C(=O)N1CCCN(c2ccc(C#N)cc2)CC1)n1cccn1` (centres undefined), the “Percent Effect” value stood at 143.8%.
In the case of `Cc1ccc(CN(C)Cc2cnc(N3CCOCC3)s2)o1`, the “Percent Effect” value came to 116.2%.
As for `N#Cc1ccnc(N2CCN(CC(O)c3cccc(F)c3)CC2)c1` (centres undefined), the “Percent Effect” value stood at -9.554%.
For the compound `Cc1cc(CC(=O)NC2CCCN(c3ccccc3Cl)C2=O)n[nH]1` (centres undefined), the “Percent Effect” value is on record as 103.5%.
For the compound `O=C(NCCc1cccs1)[C@]12COC[C@H]1CN(Cc1ccccn1)C2.O=C(O)C(F)(F)F.O=C(O)C(F)(F)F`, the “Percent Effect” value is -75.28%.
Consider `Nc1cc2c(nn1)CCN(C(=O)c1csc(-c3cccs3)n1)C2`, for which the “Percent Effect” value is recorded as -8.113%.
`Cc1ccc(CN2CCCC3(CCN(Cc4ccoc4)CC3)C2)cc1.O=C(O)C(F)(F)F.O=C(O)C(F)(F)F`: the “Percent Effect” value was 12.66%.
On to `CC(c1ccccc1)N(C)C(=O)CN1CCCc2cccc(F)c21` (centres undefined), for which the “Percent Effect” value is recorded as 5.525%.
In the case of `FC(F)(F)c1ccc(-c2noc3c2CN(CC2CCCO2)CC3)cc1` (centres undefined), the “Percent Effect” value turned out to be -4.107%.
With `CCc1nnc2n1CCN(C(=O)c1cnc3c(cnn3C(C)C)c1)C2`, the “Percent Effect” value was -2.522%.
Take `Cc1noc(CCCC(=O)NC(C)c2nnc3n2CCCCC3)n1` (centres undefined): the “Percent Effect” value is given as -8.198%.
For `O=C(NC1CCCC1)N1C[C@H]2CN(c3ccccn3)C[C@@]2(C(=O)O)C1`, the “Percent Effect” value came to -9.055%.
For `CCC(O)CN(c1ccccc1)S(=O)(=O)c1cnc(C)s1` (centres undefined), the “Percent Effect” value worked out at -3.963%.
Then `c1cnn(CCN2CCOC(Cn3cccn3)C2)c1` (centres undefined), with 108.3%.
With `CC(OCC(F)(F)F)C(=O)NCc1ccc(-n2cncn2)nc1` (centres undefined) the figure was 6.097%; with `CCCC(=O)NCc1cc(Br)c(OC)c(OC)c1`, -2.36%.
Turning to `COCCNC(=O)Cn1cc(OCc2ccccc2)c(=O)cc1CO`, the “Percent Effect” value was determined as 143.5%.
For the compound `COc1cccc(OCC2CCCN(C(=O)CCc3cc(O)no3)C2)c1` (centres undefined), the “Percent Effect” value is -4.281%.
